Experimental findings from PubChem BioAssay (NCATS) are described below.

Several values for one entry are separate records, joined by “and”; a condition that tells them apart may be missing. Identical values can stand only once. Results filed as inconclusive are left out. Unmarked numbers belong to inactive results. Activity calls are given as the source filed them. Calls follow the shape of the dose curve; as a rule, active = well fitted inhibition curve with a large enough effect; inconclusive = small, poorly fitted or top-dose-only effect; inactive = flat fitted curve, though single readings scatter. *1 amine or outer side, *2 acyl side, *3 side chain or, on linkers, in order; H or OH if unused. Where a SMILES comes first, the peptide text is derived from it. Bridges are numbered along the chain shown (N, C = ends). [ ]: non-standard residue; d: D form. The star is where a group is joined. X5 = NC1=N[C@@H]([C@H](N[*:1])C(=O)[*:2])C[C@H](O)N1; ΔAla(Z-3-ureido) = NC(=O)N/C=C(\N)C(=O)O; β3hOrn = NCCC[C@H](N)CC(=O)*; X2 = CC[C@H](C)CCCCC(=O)*; Dab = NCC[C@H](N)C(=O)O; Dap = NC[C@H](N)C(=O)O
% is scaled to controls: 0 for no effect and ±100 for the full control effect; potency is read from the fitted curve at half-maximal effect.

The test system of this assay is KB-3-1. The experiment in a line: Cytotoxic Profiling of Annotated Libraries Using Quantitative High-Throughput Screening (AID 1296008). Also: nearly all actives have a fitted effect of over 60% in size. Conditions: Five cell lines viability, CellTiter-Glo ATP luminescence, 48-72 h; max response: active compounds read low. Summed up: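 Compounds were pin-transferred onto cells and incubated 48 or 72 hr at 37 degree Celsius, 95% humidity. CellTiter-Glo was added, plates sat 10 min at room temperature, then ATP-coupled luminescence was imaged as the viability read-out.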
Background: In ATP-based viability assays light output follows the ATP content of the culture.
As for `CC(CN1c2ccccc2Sc2cccnc21)N(C)C` (centres undefined), the max response was -2.53%.

On to `C=C1CC[C@H](O)CC1=C/C=C1\CCC[C@]2(C)[C@@H]([C@H](C)CCCC(C)(C)O)CC[C@@H]12`, for which the max response is 5.57%.

As to `CO/N=C(\C(=O)N[C@@H]1C(=O)N2C(C(=O)O)=C(CSc3nnnn3C)CS[C@H]12)c1csc(N)n1`, the max response is -10.7%.

With `CC(=O)[C@@]1(O)CC[C@H]2[C@@H]3C=C(Cl)C4=CC(=O)[C@@H]5C[C@@H]5[C@]4(C)[C@H]3CC[C@@]21C`, the max response is 1.37%.

As to `CC(C)(C)NC[C@H](O)COc1ccccc1C1CCCC1`, the max response is 1.39%.

`O=C(O)CN(CC(=O)O)CC1=CC2C(=CC1=O)Oc1cc(O)c(CN(CC(=O)O)CC(=O)O)cc1C21OC(=O)c2ccccc21` (centres undefined): the max response was -3.16%.

As to `CCN1\C(=C/C=C/C=C/c2sc3ccccc3[n+]2CC)Sc2ccccc21`, the Potency was 9.2 µM (active).

Regarding `CC(C)(CO)[C@@H](O)C(=O)NCCCC(=O)O`, the max response is -10.7%.

`CC(=O)Nc1c(I)c(C(=O)N[C@H]2C(O)O[C@H](CO)[C@@H](O)[C@@H]2O)c(I)c(N(C)C(C)=O)c1I` (some centres undefined): the max response is -7.33%.

Regarding `O=C(O)c1cc(O)c2c(c1)[C@H]([C@H]1c3cc(C(=O)O)cc(O)c3C(=O)c3c(O[C@@H]4O[C@H](CO)[C@@H](O)[C@H](O)[C@H]4O)cccc31)c1cccc(O[C@@H]3O[C@H](CO)[C@@H](O)[C@H](O)[C@H]3O)c1C2=O`, the max response is -13.8%.

In the case of `CN[C@H](CC(C)C)C(=O)N[C@H]1C(=O)N[C@@H](CC(N)=O)C(=O)N[C@H]2C(=O)N[C@H]3C(=O)N[C@H](C(=O)N[C@@H](C(=O)O)c4cc(O)cc(O)c4-c4cc3ccc4O)[C@H](O)c3ccc(c(Cl)c3)Oc3cc2cc(c3O[C@@H]2O[C@H](CO)[C@@H](O)[C@H](O)[C@H]2O[C@H]2C[C@](C)(N)C(O)[C@H](C)O2)Oc2ccc(cc2Cl)[C@H]1O` (some centres undefined), the max response was 9.66% and -29.2%.

Turning to `CC[C@H](C)CCCCC(=O)N[C@@H](CCN)C(=O)N[C@H](C(=O)N[C@@H](CCN)C(=O)N[C@H]1CCNC(=O)[C@@H]([C@H](C)O)NC(=O)[C@H](CCN)NC(=O)[C@H](CCN)NC(=O)[C@H](CC(C)C)NC(=O)[C@@H](CC(C)C)NC(=O)[C@H](CCN)NC1=O)[C@@H](C)O` (X2-[Dab]T[Dab][Dab][Dab][dL]L[Dab][Dab][dT]; lactam 4-C), the max response was -9.96%.

As for `CCCCCCCCCCCCCCCCCCOCC(COP(=O)([O-])OCC[N+](C)(C)C)OC` (centres undefined), the max response was 0.811%.

Turning to `CN(C)CCC(O)(c1ccccc1)c1ccccc1Cl` (centres undefined), the max response is 3.32%.

On to `CC1(C)C(\C=C/C=C\C=C/C=C2/N(CCCCS(=O)(=O)O)c3ccc4ccccc4c3C2(C)C)=[N+](CCCCS(=O)(=O)[O-])c2ccc3ccccc3c21`, for which the max response is -6.53%.

Regarding `O=C1C2CC3CC1CC(O)(C3)C2`, the max response is 2.59%.

As to `NCCC[C@H](N)CC(=O)N[C@H]1CNC(=O)[C@H]([C@H]2C[C@H](O)NC(N)=N2)NC(=O)/C(=C/NC(N)=O)NC(=O)[C@H](CO)NC(=O)[C@H](CO)NC1=O` (β3hOrn-[Dap]SS[ΔAla(Z-3-ureido)][X5]; lactam 1-C), the max response is -0.188%.

For the compound `CCOC(=O)[C@H](CS)NCCN[C@@H](CS)C(=O)OCC`, the max response was 6.15%.

For the compound `C[C@H](CCC(=O)O)[C@H]1CC[C@H]2[C@@H]3[C@H](O)C[C@@H]4C[C@H](O)CC[C@]4(C)[C@H]3C[C@H](O)[C@]12C`, the max response was 1.07%.
